Source: PubChem BioAssay AID1159580 (chemical genetic matrix, 2015)
“And” between values parts separate entries of the source, which are not always exact repeats. Equal values may be shown once. Screen size: about 5,500 compounds; about 2,000 (36%) were called active. About 18% were inconclusive and are not listed. Rule as the data show it: active = normalized growth mostly below about 0.91 (no sharp cut-off); inconclusive = no clear call, values can overlap the other calls; inactive = mostly above about 0.92. The list shows a part of the results.

Test: chemical genetic growth profiling, strain panel (AID 1159580);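 also: tested at 20 µM; growth read once vehicle control cultures reached saturation at 30 °C; 1 = growth at the plate median or of vehicle wells; lower values mean less growth of the strain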
Conditions: S. cerevisiae deletion strains, growth OD

Measured: normalized growth

Cc1[nH]c2ccccc2c1CN(C)C
inactive: locus YAL021C, strain ccr4, active compounds read low 1.01 | locus YAL026C, strain drs2, active compounds read low 1.03 | locus YAL030W, strain snc1, active compounds read low 1.02 | locus YBL061C, strain skt5, active compounds read low 1.02 | locus YBR009C, strain hhf1, active compounds read low 1.02 | locus YBR021W, strain FUR4, active compounds read low 0.951 | locus YBR023C, strain chs3, active compounds read low 1.02 | locus YBR171W, strain sec66, active compounds read low 1.02 | locus YBR229C, strain ROT2, active compounds read low 0.998 | locus YBR231C, strain swc5, active compounds read low 1.02 | locus YBR279W, strain paf1, active compounds read low 1.01 | locus YCL011C, strain gbp2, active compounds read low 1.02 | locus YCL016C, strain dcc1, active compounds read low 1.01 | locus YCL029C, strain bik1, active compounds read low 0.986 | locus YCL069W, strain vba3, active compounds read low 1.01 | locus YCR088W, strain abp1, active compounds read low 1.02 | locus YDL005C, strain med2, active compounds read low 1.03 | locus YDL035C, strain GPR1, active compounds read low 1.01 | locus YDL040C, strain nat1, active compounds read low 1.02 | locus YDL074C, strain BRE1, active compounds read low 1 | locus YDL101C, strain DUN1, active compounds read low 1.01 | locus YDL134C, strain PPH21, active compounds read low 1.02 | locus YDL185W, strain tfp1, active compounds read low 1.01 | locus YDL192W, strain arf1, active compounds read low 0.983 | locus YDR001C, strain nth1, active compounds read low 1.01 | locus YDR069C, strain doa4, active compounds read low 1.02 | locus YDR101C, strain arx1, active compounds read low 0.968 | locus YDR137W, strain rgp1, active compounds read low 1.03 | locus YDR150W, strain NUM1, active compounds read low 1.01 | locus YDR159W, strain sac3, active compounds read low 1.05 | locus YDR162C, strain NBP2, active compounds read low 1.07 | locus YDR195W, strain ref2 1.03 | locus YDR297W, strain sur2, active compounds read low 1.02 | locus YDR318W, strain mcm21, active compounds read low 0.995 | locus YDR334W, strain swr1, active compounds read low 1.01 | locus YDR335W, strain msn5, active compounds read low 1.01 | locus YDR388W, active compounds read low 0.993 | locus YDR392W, strain spt3, active compounds read low 1.03 | locus YDR502C, strain sam2, active compounds read low 0.987 | locus YEL003W, strain gim4, active compounds read low 1.01 | locus YEL037C, strain rad23, active compounds read low 1.01 | locus YEL061C, strain CIN8 (second series), active compounds read low 1.03 | locus YEL061C, strain CIN8, active compounds read low 1.02 | locus YER015W, strain faa2, active compounds read low 1.01 | locus YER016W, strain bim1, active compounds read low 1.01 | locus YER110C, active compounds read low 0.984 | locus YER111C, strain swi4, active compounds read low 1.03 | locus YER155C, strain BEM2, active compounds read low 0.983 | locus YER167W, strain BCK2, active compounds read low 1 | locus YFR010W, strain ubp6, active compounds read low 1.01 | locus YGL078C, strain dbp3, active compounds read low 1.01 | locus YGL086W, strain mad1, active compounds read low 0.996 | locus YGL167C, strain pmr1, active compounds read low 1.04 | locus YGL173C, strain kem1, active compounds read low 1.03 | locus YGL227W, strain vid30, active compounds read low 1.01 | locus YGL240W, strain doc1, active compounds read low 1.01 | locus YGL248W, strain PDE1, active compounds read low 1.03 | locus YGL253W, strain hxk2, active compounds read low 1.02 | locus YGR135W, strain pre9, active compounds read low 0.995 | locus YGR229C, strain SMI1, active compounds read low 1.06 | locus YGR252W, strain gcn5, active compounds read low 0.908 | locus YHR013C, strain ard1, active compounds read low 1.03 | locus YHR027C, strain rpn1, active compounds read low 1.03 | locus YHR030C, strain SLT2, active compounds read low 1 and 0.988 | locus YHR079C, strain IRE1 (second series), active compounds read low 0.995 | locus YHR079C, strain IRE1, active compounds read low 0.982 | locus YHR094C, strain hxt1, active compounds read low 0.989 | locus YHR129C, strain ARP1, active compounds read low 1.01 | locus YHR142W, strain chs7, active compounds read low 1.03 | locus YHR200W, strain rpn10, active compounds read low 0.991 | locus YIL066C, strain RNR3, active compounds read low 1.02 | locus YIL073C, strain SPO22, active compounds read low 1.02 | locus YIL125W, strain kgd1, active compounds read low 1.01 | locus YIR030C, strain dcg1, active compounds read low 0.99 | locus YJL092W, strain hpr5, active compounds read low 1.01 | locus YJL095W, strain BCK1 (second series), active compounds read low 1.02 | locus YJL095W, strain BCK1, active compounds read low 1.06 and 0.973 | locus YJL115W, strain asf1, active compounds read low 1.02 | locus YJL129C, strain trk1, active compounds read low 1.03 | locus YJL134W, strain LCB3, active compounds read low 0.994 | locus YJL154C, strain vps35, active compounds read low 1.02 | locus YJL164C, strain tpk1, active compounds read low 1.01 | locus YJL166W, strain qcr8, active compounds read low 1.02 | locus YJL168C, strain set2, active compounds read low 0.993 | locus YJL187C, strain SWE1 (second series), active compounds read low 1.01 | locus YJL187C, strain SWE1, active compounds read low 1.02 | locus YJR043C, strain POL32, active compounds read low 0.995 | locus YJR066W, strain TOR1, active compounds read low 0.906
